# Bioassay records deposited in PubChem by National Center for Advancing Translational Sciences (NCATS).
# Shiga inhibitor = blocks Shiga toxin action in Vero cells; Vero cells, Shiga toxin protein synthesis inhibition reporter; 9.2% of 290,000 active; AID 2315; inhibition, % at 38.7 µM; in the data active = inhibition mostly above about 28%, no sharp cut-off; inactive = mostly below about 43%; also: 0% is about no effect
# LmPK inh = inhibitors of Leishmania mexicana pyruvate kinase; Q27686; purified LmPK, Kinase-Glo ATP luminescence, 1 h; Potency, µM (top dose mostly 57.5 µM), inactives show at the top dose activity change, negative = inhibition, most hits filed as inhibitors; 0.37% of 290,000 active; active = well fitted curve in the direction sought with a large enough effect; inconclusive = small, poorly fitted or top-dose-only effect, or another doubt; inactive = no such curve, though single readings can be large; an effect the other way counts as inactive or inconclusive; also: potency is read from the fitted curve at half-maximal effect; % is scaled to controls: 0 for no effect and ±100 for the full control effect
# Target sequence (Q27686 whole entry, looked up): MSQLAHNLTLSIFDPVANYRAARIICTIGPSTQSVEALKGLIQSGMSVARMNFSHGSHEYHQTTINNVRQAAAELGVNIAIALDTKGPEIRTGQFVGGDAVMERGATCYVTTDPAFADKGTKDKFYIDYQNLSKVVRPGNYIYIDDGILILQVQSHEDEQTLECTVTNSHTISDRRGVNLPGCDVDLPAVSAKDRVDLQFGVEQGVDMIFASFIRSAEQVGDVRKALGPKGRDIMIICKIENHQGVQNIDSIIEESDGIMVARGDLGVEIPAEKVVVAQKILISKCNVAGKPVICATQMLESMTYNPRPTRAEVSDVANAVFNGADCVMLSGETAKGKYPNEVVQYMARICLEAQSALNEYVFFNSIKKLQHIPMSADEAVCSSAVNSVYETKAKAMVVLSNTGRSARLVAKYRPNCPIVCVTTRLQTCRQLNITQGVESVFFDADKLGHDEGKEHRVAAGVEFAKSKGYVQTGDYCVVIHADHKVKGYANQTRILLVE
#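 Kinase-Glo luminescence read after 1 h RT reaction of 0.1 nM LmPK with 0.5 mM PEP and 0.1 mM ADP. Activity scaled between uninhibited and enzyme-free controls.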
# NS1 function inh = influenza NS1 inhibition | Potency, µM (titrated, usually from 46.1 µM), for the others: at the top dose activity, positive = more growth | 0.4% of 270,000 active; also: potency is read from the fitted curve at half-maximal effect; actives are rising curves; nearly all actives have a fitted effect of over 50% in size
#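 Read-out: OD600 growth recovery of NS1-expressing budding yeast. Cells grown overnight at 30C in -URA glucose medium, washed, resuspended and diluted 1:100 in 2% galactose assay medium, pH 6.0. Same strain lacking NS1 served as positive control.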
# Tb PYK inh = blocks Trypanosoma brucei pyruvate kinase | TbPYK enzyme, Kinase-Glo Plus ATP luminescence, 45 min | Potency, µM (doses to about 76.8 µM), for inactives: top-dose activity, negative = inhibition, hits mostly inhibitors | 0.12% of 410,000 active | AID 624173; active = well fitted curve in the direction sought with a large enough effect; inconclusive = small, poorly fitted or top-dose-only effect, or another doubt; inactive = no such curve, though single readings can be large; an effect the other way counts as inactive or inconclusive; also: potency is read from the fitted curve at half-maximal effect; % is scaled to controls: 0 for no effect and ±100 for the full control effect; nearly all actives have a fitted effect of over 50% in size
#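 ADP (130 uM final) triggers the TbPYK reaction after compound addition; incubation is 45 min at room temperature. Kinase-Glo Plus is then added and luminescence imaged. Normalized data are fitted to concentration-effect curves.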
# Cycloheximide cs = counter-screen hit for Shiga toxin inhibitors, cycloheximide; cell reporter, cycloheximide protein synthesis inhibition counterscreen; max response, %; 12% of 300,000 active; AID 2314; in the data active = max response mostly above about 13%, no sharp cut-off; inactive = mostly below about 14%; also: read at 38.3 µM for the half of the compounds with a filed dose; 0% is about no effect
# SARS PLP yeast = SARS-CoV PLP inhibition in yeast; S. cerevisiae expressing SARS-CoV PLpro, growth rescue; Potency, µM (doses to about 32.9 µM), for the others: at the highest dose activity, positive = growth rescue, usual class: activators; 0.19% of 330,000 active; also: potency is read from the fitted curve at half-maximal effect; 0% is about no effect; nearly all actives have a fitted effect of over 55% in size
# Active calls of the source: *; ? = inconclusive; . = no result given. Many of the other results were omitted from the sample, so hits are more common in it than they were. Unless noted, calls follow the shape of the full dose curve.
SMILES,Shiga inhibitor,LmPK inh,NS1 function inh,Tb PYK inh,Cycloheximide cs,SARS PLP yeast
Cc1cccc(N(CC(=O)Nc2ccc(Br)cc2)S(C)(=O)=O)c1C,.,.,.,1.9%,.,.
COc1ccc(OC)c(/C=N/NC(=O)c2[nH]ncc2Br)c1,72.3*,-0.4%,-4.5%,1.2%,42.5*,0.0%
CC(C)C[C@H](NC(=O)[C@H](CC(C)C)NC(=O)[C@H](CCC(N)=O)NC(=O)[C@H](CO)NC(=O)[C@@H]1CCCN1C(=O)[C@H](CO)NC(=O)[C@H](CO)NC(=O)[C@@H](NC(=O)[C@H](Cc1cnc[nH]1)NC(=O)[C@H](CCC(=O)O)NC(=O)[C@H](Cc1ccc(O)cc1)NC(=O)[C@H](CCCCN)NC(=O)[C@H](CCC(N)=O)NC(=O)[C@H](Cc1ccc(O)cc1)NC(=O)[C@H](CC(=O)O)NC(=O)[C@@H](NC(=O)[C@@H]1CCCN1C(=O)[C@H](CC(=O)O)NC(=O)[C@H](CC(N)=O)NC(=O)[C@H](CC(=O)O)NC(=O)CNC(=O)[C@H](CC(=O)O)NC(=O)[C@@H]1CCCN1C(=O)[C@H](CCC(N)=O)NC(=O)[C@H](Cc1ccc(O)cc1)NC(=O)[C@H](C)NC(=O)[C@H](Cc1c[nH]c2ccccc12)NC(=O)[C@H](Cc1ccccc1)NC(=O)[C@@H](NC(=O)[C@@H](N)CO)[C@@H](C)O)[C@@H](C)O)[C@@H](C)O)C(=O)N[C@@H](C)C(=O)N1CCC[C@H]1C(=O)NCC(=O)N[C@@H](CC(=O)O)C(=O)N[C@@H](Cc1ccc(O)cc1)C(=O)O,-0.5,.,.,.,-8.8,.
CCn1ncc(Cl)c1C(=O)Nc1ccc2c(c1)CCC2,134.0*,-2.2%,-8.5%,.,36.9*,-1.0%
COC(=O)c1ccccc1OCCCOc1ccc(C=O)cc1OC,86.5*,1.2%,-43.2%,-1.8%,36.9*,-4.6%
Cc1cc(C)cc(N(CC(=O)NCc2ccc(F)cc2)C(=O)c2snc(C(N)=O)c2N)c1,-1.6,1.0%,-4.9%,0.1%,0.8,-0.1%
CCNS(=O)(=O)c1ccc2nc(NC(=O)c3cccnc3)sc2c1,84.4*,-4.1%,13.4%,-0.5%,32.8*,1.6%
Cc1ccccc1C(=O)N1CCC(C(=O)Nc2ccccn2)CC1,.,.,.,2.5%,.,15.9%
CCn1nc(NS(=O)(=O)c2ccc(NC(C)=O)cc2)c2cc3cc(C)ccc3nc21,15.9,-7.7%,20.2%,2.2%,5.8,-1.9%
CCN(CC(=O)Nc1ccc2c(c1)OCCO2)CC(=O)Nc1ccc2c(c1)OCO2,20.8,16.5%,.,0.2%,15.4,2.6%
O=C(N/N=C/c1c(O)ccc2ccccc12)c1[nH]ncc1Br,81.9*,-0.3%,10.8%,-1.5%,43.5*,?
Cc1ccc(S(=O)(=O)Nc2ccc3c(c2)OCCO3)cc1C,91.6*,-6.3%,-2.5%,6.9%,63.4*,0.2%
COc1ccc(Nc2ncnc3ccccc23)cc1,71.2*,-3.8%,-0.5%,1.8%,29.7*,3.6%
Cc1cccc(N2CCN(C(=O)c3cc4ccc5cccnc5c4[nH]3)CC2)c1C,.,.,.,1.0%,.,.
COc1ccc(C(c2sc3ncnn3c2O)N2CC(C)OC(C)C2)cc1OC (configuration not stated),-2.5,-2.3%,-1.0%,4.4%,16.8*,17.3%
CCN(c1ccccc1)c1ncnc2c1cnn2-c1ccc(C)cc1C,.,.,.,-1.0%,.,.
Cc1c(O)nc(SCC(=O)Nc2nccs2)n(-c2ccccc2F)c1=O,-2.4,-4.3%,17.0%,-7.7%,1.2,0.4%
Oc1ccc(-c2csc(Nc3ccccn3)n2)cc1O,100.5*,?,?,-8.1%,42.9*,20.9%
COc1ccc(C(=O)NC(=S)N(C)C2CCCCC2)cc1,50.1*,-12.3%,3.5%,-12.2%,35.8*,8.8%
C=CCN(C)NC(=S)Nc1ccccc1,-12.1,-7.5%,7.0%,-2.2%,-2.2,18.6%
O=C(Nc1ccnn1C1CCN(Cc2cc(Cl)ccc2O)CC1)c1cccnc1,-6.1,-0.1%,4.6%,0.9%,-4.4,-4.7%
CN(Cc1ccccc1F)C(=O)c1sccc1-c1ccccc1,-22.2,-8.5%,-0.2%,7.2%,-5.1,-2.5%
O=C(Nc1ccccc1)N(C1=NCCCCS1)c1ccccc1,56.0,-11.1%,-17.7%,0.0%,23.7*,-1.1%
O=C(OCc1nc2ccccc2s1)c1ccco1,90.4*,-3.5%,.,-1.8%,36.4*,0.0%
COc1cc(NC(=O)c2cc3ccccc3o2)c(OC)cc1Cl,-14.4,3.0%,-3.0%,2.0%,-2.5,7.2%
SMILES,Shiga inhibitor,LmPK inh,NS1 function inh,Tb PYK inh,Cycloheximide cs,SARS PLP yeast
Cc1cc(C)cc(NC(=O)Nc2ccc(N3CCCCC3)cc2)c1,27.4,-13.8%,-2.0%,-24.7%,37.6*,-2.0%
O=C(Nc1ccc(C(=O)N2CCCCC2)cc1)c1ccc([N+](=O)[O-])cc1,-10.5,1.0%,5.8%,6.6%,-2.0,8.6%
C/C(CC(=O)Nc1ccc([N+](=O)[O-])cc1)=N\NC(=O)c1ccccc1O,.,2.6%,-36.8%,2.4%,24.1*,-3.2%
CCOc1ccc(S(=O)(=O)Nc2cnc3ccccc3c2)cc1,1.9,3.2%,-7.8%,2.1%,-1.7,-2.5%
COc1cccc(NC(=O)CSc2nnc(Cc3cccn3C)n2-c2ccc(F)cc2)c1,28.8*,0.3%,8.5%,-1.5%,19.3*,-4.3%
Nc1ccc(C(=O)N/N=C/c2ccc(N3CCOCC3)s2)cc1,.,.,.,-1.9%,.,2.8%
Cc1c(Cl)cccc1-n1ncc(C(=O)Nc2ccc3c(c2)OCCO3)c1C1CCN(C(=O)OC(C)(C)C)CC1,.,.,.,4.5%,.,.
CCOc1ccccc1C(=O)N(Cc1ccccc1F)C1CCS(=O)(=O)C1 (configuration not stated),.,.,.,-0.5%,.,.
CC(C)N1CCc2c(sc(NC(=O)c3ccc([N+](=O)[O-])o3)c2C(N)=O)C1,13.5,-1.0%,-13.2%,.,27.7*,0.8%
Cc1nc2c(-c3ccc(F)cc3)c(C)nn2c(C)c1CCC(=O)N1CCN(c2ccccc2)CC1,-11.1,-1.1%,3.5%,-7.3%,-2.5,5.4%
N/C(=N\OC(=O)c1cccs1)c1ccccc1,80.2*,12.6µM*,-33.6%,?,35.3*,-74.3%
CCOc1ccc(CCNC(=O)c2ccc3ccccc3n2)cc1OCC,52.7*,-0.9%,-32.8%,4.9%,43.9*,-0.7%
CCN(CC)C(=O)CSc1nc2ccccc2c(=O)[nH]1,7.1,-6.5%,-16.3%,-9.8%,9.0*,3.2%
CC1=NN(C(N)=S)C(=O)C1N=Nc1ccc(F)cc1 (configuration not stated),65.7*,-2.8%,-42.1%,-2.8%,25.2*,0.7%
S=C(NN=C(C1CC1)C1CC1)Nc1ccccc1,43.0*,3.2%,8.3%,-5.5%,33.5*,-3.9%
COc1ccccc1Cc1nc2ccccc2nc1SCC(=O)Nc1ccccc1C(F)(F)F,.,.,.,2.9%,.,.
CCOc1ccccc1NC(=O)CSc1nc2cc(O)ccc2c(=O)n1-c1ccc(OC)c(OC)c1,-7.5,-1.5%,8.4%,5.6%,5.5,-1.4%
O=C(Nc1ccccc1Cl)c1ccccc1Cl,7.7,-0.5%,-41.8%,1.0%,13.6,-0.8%
